According to PubChem BioAssay:
A number with no mark means an inactive call. The rule behind the calls is not given here.

Molecular target: Pantothenate synthetase (Mycobacterium tuberculosis (strain ATCC 25618 / H37Rv)) (UniProt P9WIL5)
Experiment: Coupled enzyme confirmation of inhibitors against recombinant Mtb PanC (AID 375);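 note: 0% = full reaction with vehicle and 100% = no enzyme background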
Conditions: coupled enzyme assay; at 10 µM, active compounds read high

Pantothenate synthetase (Mycobacterium tuberculosis (strain ATCC 25618 / H37Rv)), sequence (P9WIL5 whole entry, looked up): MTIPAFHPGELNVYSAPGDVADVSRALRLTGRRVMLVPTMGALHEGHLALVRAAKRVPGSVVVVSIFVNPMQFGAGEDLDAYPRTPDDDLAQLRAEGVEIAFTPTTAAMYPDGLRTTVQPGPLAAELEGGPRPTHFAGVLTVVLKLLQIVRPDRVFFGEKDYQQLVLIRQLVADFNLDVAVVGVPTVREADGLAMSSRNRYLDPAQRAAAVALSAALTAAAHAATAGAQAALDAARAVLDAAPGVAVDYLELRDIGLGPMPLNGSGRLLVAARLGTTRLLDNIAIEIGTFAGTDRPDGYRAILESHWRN

Row | SMILES | inhibition [%]
1 | Cc1ccc(NC(=O)COS(=O)c2ccc(C)cc2)cc1 (stereo not given) | 0
2 | C=C(C)Cn1c(SCC)nc2ccccc2c1=O | 4
3 | CC1Cc2ccccc2N1C(=O)c1cnsn1 (stereo not given) | 0
4 | O=C(NCc1nnc(SCC(=O)N2CCC(Cc3ccccc3)CC2)o1)c1ccccc1F | 0
5 | CC(C)CNC(=O)c1c(N)n(/N=C/c2ccccn2)c2nc3ccccc3nc12 | 0
6 | O=C(OCCN(CCOC(=O)c1ccncc1)S(=O)(=O)c1cccs1)c1ccncc1 | 0
7 | Cc1sc(NC(=O)CSc2nc(N)n(CC(=O)c3ccccc3)n2)c(C#N)c1C | 4
8 | COc1ccc(NC(=O)Nc2cc(C)ccc2OC)cc1 | 0
9 | COC(=O)c1cc2ccsc2n1Cc1nc(-c2ccc(OC)cc2)oc1C | 9
10 | COc1cc(C)c(N)cc1C(C)C | 2
11 | CCc1ccccc1NC(=O)CSc1nc2n[nH]c(C)c2c(=N)n1-c1ccc(OC)cc1 | 0
12 | CC(CC(=O)NC1CCSC1=O)c1ccccc1 (stereo not given) | 0
13 | Cc1ccc(N2C(=O)c3oc4ccccc4c(=O)c3C2c2cccc(O)c2)nc1 (stereo not given) | 0
14 | O=C(O)C1CC(=O)N(CCOc2ccccc2)C1 (stereo not given) | 8
15 | COc1cc(NS(=O)(=O)c2ccc(Br)s2)cc(OC)c1 | 0
16 | CCOC(=O)c1c(C)[nH]c(C(=O)COC(=O)C2CC2C)c1C (stereo not given) | 0
17 | Cn1c(SCC(=O)Nc2cccc3ccccc23)nc(O)cc1=O | 0
18 | CC(C)(C)NCc1cc2ccccc2[nH]c1=O | 0
19 | CCOC(=O)C1CCN(C(=O)c2ccc(OC)cc2OC)CC1 | 2
20 | CCSc1ncc(C#N)c(=O)[nH]1 | 0

Row | SMILES | inhibition [%]
21 | CCCCOc1ccc(C(=O)Nn2cnnc2)cc1 | 1
22 | CC(OC(=O)C1CC=CCC1C(N)=O)C(Cl)=C(Cl)Cl (stereo not given) | 0
23 | CC(=O)c1c(C)nn(C(C)CC(=O)O)c1C (stereo not given) | 0
24 | CCC(C)(C)n1nnnc1C(c1cc2cc(OC)ccc2[nH]c1=O)N1CCc2ccccc21 (stereo not given) | 0
25 | C/C(NC1CCCC1)=C(/C#N)C(N)=O | 9
26 | O=C(O)C1CC=CCC1C(=O)Nc1cc(Cl)ccc1Cl (stereo not given) | 1
27 | COc1ccc(CNc2ccc(C(=O)O)cc2)cc1 | 0
28 | Cc1ccc(NC(=O)C2CCCN(S(=O)(=O)c3cnc[nH]3)C2)c(Br)c1 (stereo not given) | 0
29 | O=C(Nc1nncs1)c1ccccc1NS(=O)(=O)c1cccs1 | 0
30 | CCOC(=O)C1CCN(c2c(N(C)Cc3ccco3)c(=O)c2=O)CC1 | 0
31 | CCn1nc(C(=O)OCC(=O)c2cc(C)n(Cc3cccs3)c2C)c2ccccc2c1=O | 1
32 | O=C(NCCN1CCOCC1)c1ccc2c(c1)N(Cc1ccccc1F)C(=O)CS2 | 0
33 | CCSc1nc(N)c(C#N)c(-c2ccccc2Cl)c1C#N | 6
34 | S=c1[nH]nc(COc2ccccc2)n1C1CCCCC1 | 0
35 | CN1CCN(C2=Nc3ccccc3Oc3ccc(Cl)cc32)CC1 | 4
36 | COc1ccc(-n2c(SCCC(=O)O)nnc2-c2ccncc2)cc1 | 5
37 | CC(C)C(=O)Nc1ccc2c(c1)nc1n2CCSC1 | 0
38 | CCC(C)NC(=O)C1CCCN(S(=O)(=O)c2ccc(-n3cnnn3)cc2)C1 (stereo not given) | 0
39 | CCOC(=O)c1ccc(N2C(=O)CC(Sc3nnc(C)s3)C2=O)cc1 (stereo not given) | 0
40 | COCCn1c(SCC(=O)N(C(C)C)C(C)C)nnc1-c1cc2ccccc2cc1O | 0
